# Screening data as filed in PubChem.
# DAGLB inh: blocks human DAGLB lipase activity | HEK293T DAGLB membrane lysate, EnzChek fluorogenic substrate | inhibition, % at 5.17 µM | AID 504411 | Q8NCG7 | actives 0.059% (n = 340,000); in the data active = inhibition above about 34%;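 note: 0% = enzyme with vehicle and 100% = wells lacking enzyme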
# Myeloid diff 2: promotes myeloid progenitor differentiation; ER-HoxA9 myeloid progenitors, lysozyme-GFP differentiation, flow cytometry; calls only at 10 µM; actives 1% (n = 360,000); AID 624256;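 active = normalized GFP-positive differentiation at or above the plate's own cutoff, the solvent-only control mean plus 3 SD; inconclusive = no clear call, values can overlap the other calls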;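 note: cells exposed to compound for four days before flow analysis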
# sPLA2-III inh: Inhibits HGIII-sPLA2 liposome hydrolysis, primary screen | Q9NZ20 | QFRET BODIPY PC-A2 liposome hydrolysis, fluorescence | inhibition, % at 12.2 µM | actives 0.56% (n = 370,000);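 active = inhibition above mean plus 3 SD of compounds lying within the high and low control bounds, cut at about 19% in these data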;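 note: 0% = median of test compound wells and 100% = no enzyme DMSO wells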
# H9c2 protect: protects H9c2 cardiomyocytes from peroxide injury. AID 588492. actives 0.63% (n = 360,000). protection from H2O2 cell death, % at 20 µM. H2O2 injury protection, ATPLite, 2 h;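 active = compounds giving at least 50% protection of heart cells from peroxide-induced death in the single-dose screen, raw or plate-pattern-corrected value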;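 note: 0% = DMSO wells with peroxide and 100% = DMSO wells without peroxide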
# Rtt109 HAT inh: blocks Candida albicans Rtt109/Vps75 acetyltransferase activity. Q5AAJ8. purified Rtt109/Vps75, ThioGlo CoA-SH fluorescence, 4 h. inhibition, % at 34.9 µM. actives 0.16% (n = 330,000). AID 540336;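 active = inhibition of at least 50% in every replicate; inconclusive = best replicate reaches 50% inhibition but some replicates fall short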
# Target sequence (Q5AAJ8 whole entry, looked up): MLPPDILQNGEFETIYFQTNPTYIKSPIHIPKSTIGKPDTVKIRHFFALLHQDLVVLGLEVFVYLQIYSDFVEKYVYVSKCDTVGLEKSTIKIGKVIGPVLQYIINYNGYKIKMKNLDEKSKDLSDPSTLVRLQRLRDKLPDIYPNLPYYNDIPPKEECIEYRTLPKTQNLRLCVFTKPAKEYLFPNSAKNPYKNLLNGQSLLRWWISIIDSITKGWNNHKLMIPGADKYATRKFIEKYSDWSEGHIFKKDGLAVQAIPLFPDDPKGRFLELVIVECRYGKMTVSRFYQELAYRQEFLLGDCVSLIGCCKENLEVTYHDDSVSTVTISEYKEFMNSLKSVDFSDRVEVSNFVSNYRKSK
# ABHD5-PLIN5 inh: ABHD5-PLIN5 protein interaction inhibition | actives 0.78% (n = 360,000) | AID 602281 | Split G. princeps luciferase complementation, luminescence, 4 h | inhibition, % at 4 µM;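 active = inhibition above the mean inhibition across every tested compound plus 3 SD, cut at about 22% in these data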;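 note: 0% = DMSO only wells and the 100% control is not disclosed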
# The depositor's hits bear a star; i = inactive; ? = inconclusive; · = not tested or not shown; + = active, no number. A selection: hits, their analogues and other compounds. The true share with any hit is near 2.9%.
SMILES,DAGLB inh,Myeloid diff 2,sPLA2-III inh,H9c2 protect,Rtt109 HAT inh,ABHD5-PLIN5 inh
O=C(NCc1ccc(OC(F)(F)F)cc1)c1cccc2c1C(=O)c1ccc(N3CCCC3)cc1S2(=O)=O,-2,+,14,-6,-1,8
CNc1ccc(C(=O)N2CCN(S(=O)(=O)c3ccc4c(c3)OCCCO4)CC2)cc1[N+](=O)[O-],10,+,6,4,8,5
O=C1C(=O)c2cccnc2-c2ncccc21,·,?,-9,-17,·,101*
O=C(N/N=C/c1ccc(O)cc1O)/C(=C/c1ccccc1)CCO,5,i,-24,57*,-4,0
Cc1ccc(C)c(S(=O)(=O)N2CCN(C(=O)/C=C/c3ccco3)CC2)c1,10,i,-7,4,-12,43*
CCCC(=O)Nc1ccc2nn(-c3ccc(OC)cc3)nc2c1,-5,i,-9,-2,-7,9
COc1cc(NC(=O)c2cc3ccccc3cc2OC)ccc1NC(=O)c1cccs1,-3,i,-6,63*,-51,6
CCOc1ccccc1NC(=O)c1oc2ccccc2c1NC(=O)C1CCCO1 (centres undefined),-4,i,2,52*,-1,0
COc1ccc2cc(C#N)c(N3CCOCC3)nc2c1,-1,+,2,13,-13,-19
CC(C)c1ccc(/C=C/c2[nH]c(=O)[nH]c(=O)c2[N+](=O)[O-])cc1,10,i,-7,7,0,22*
Cc1ccc(-n2c(=O)cc(N3CC(C)OC(C)C3)[nH]c2=O)cc1 (centres undefined),-2,i,-2,3,4,19
CC(C)c1ccc(-c2cc(C(=O)NN3CCN(C)CC3)c3ccccc3n2)cc1,-1,i,4,-13,-2,6
O=C(Nc1ccc(Cl)c(S(=O)(=O)Nc2ccccc2Cl)c1)c1cccs1,0,i,-33,6,1,3
Cc1ccc(N2C(=O)NC(NS(=O)(=O)c3ccc(C)cc3)(C(F)(F)F)C2=O)cc1 (centres undefined),-2,i,2,3,0,1
COc1ccc(-c2cc(C3CCN(C(=O)OC(C)(C)C)CC3)[nH]n2)cc1,-3,i,-21,-15,-8,-3
CC(=O)Nc1ccc(S(=O)(=O)N2CCN(c3nc(C)cc(C)n3)CC2)cc1,-1,i,-2,4,-2,4
O=C(NCCS(=O)(=O)c1ccc(Br)cc1)c1c(F)cccc1F,0,i,-1,0,-3,6
O=C1N=c2ccccc2=C1c1sc(Nc2ccc(O)cc2)nc1O,0,i,-11,-1,3,0
COc1ccc(N=C2NC(=O)/C(=C\c3ccco3)S2)cc1,-1,i,-18,1,9,7
COc1cc2ccnc(C=O)c2cc1OC,-8,?,·,56*,·,-1
CCNC(=S)NNC(=O)c1nn(C)c(C)c1Cl,1,i,6,10,2,-3
CCOC(=O)c1sc2nc(-c3ccco3)c3c(c2c1N)CC(C)(C)OC3,10,i,-2,11,-6,30*
COC(=O)Cn1c(=NC(=O)c2cc(-c3cccs3)nc3ccccc23)sc2cc(S(N)(=O)=O)ccc21,-1,i,-3,66*,-74,26*
Oc1cc2c(cc1O)C1c3ccc(O)c(O)c3OCC1(O)C2 (centres undefined),-1,i,-2,2,159*,14
COc1cccc(-c2c(-c3cc(OC)cc(OC)c3)n(C)c3ccc(-c4cnc(N5CCOCC5)nc4)cc23)c1,-5,+,1,0,-3,-3
Cc1nn(C2CCCO2)c(=O)nc1N (centres undefined),·,·,2,·,·,·
